According to PubChem BioAssay (Tox21):
Records with an inconclusive call do not appear. Entries that show only a call come without a potency. Calls of active or inactive are those of the source. The call rests on the fitted dose curve; in most records, active means well fitted inhibition curve with a large enough effect in the signal ratio in the repeat runs, with a control signal flat; inconclusive means weak or mixed curves, or effect the other way; inactive means flat fitted curve, though single readings scatter; the % refers to the signal ratio.

What follows are compounds tested against D(2) dopamine receptor (Homo sapiens) (UniProt P14416) (assay: Dopamine D2 receptor (DRD2) small molecule antagonists, cell-based qHTS assay (AID 1963595)). Settings: HEK293-DRD2 cAMP HTRF antagonist mode; series mostly up to 92.4 µM.
From the text: National Center for Advancing Translational Sciences [NCATS]
Division of Preclinical Innovation [DPI]
U.S. Environmental Protection Agency [EPA]
National Institutes of Environmental Health Sciences [NIEHS]
National Toxicology Program [NTP]
U.S. Food and Drug Administration [FDA]
DRD2 is the D2 subtype of the dopamine receptor, which is coupled to Gi subtype of G protein-coupled receptor. This G protein-coupled receptor inhibits adenylyl cyclase activity. The DRD2-HEK293 cell line stably expressing D2 dopamine receptor can be used for screening agonists and antagonists of interactions between D2 and its ligands. The Hek293-DRD2 cAMP assay is based on HTRF technology. It measures changes of cAMP accumulation in response to Gi coupled GPCR activation or inhibition.
Tox21 Assay Protocol Summary:
DRD2-Hek293 cells were dispensed at 600 cells/3uL/well in 1536-well white plates using a Multidrop Dispenser. After the assay plates were incubated at a 37 C/5% CO2 incubator for 24 h, 1 uL of Ro20-1724 at final concentration of 0.1 mM was transferred to the assay plate by a Flying Reagent Dispenser. Following Ro20-1724 addition, 23 nL of compound dissolved in DMSO, positive controls or DMSO only was added to the assay plates via Wako pintool station. The assay plates were incubated at room temperature for 10 min. Next, 1 uL of mixture of NKH477 (final concentration at 200 nM) and quinpirole (final concentration at 12 nM) was added into the plates. After the assay plates were incubated at room temperature for an additional 30 min, 2.5 ul/well of cAMP-d2 and 2.5 ul/well of anti-cAMP-cryptate were added respectively into the assay plates using a Flying Reagent Dispenser. The plates were incubated at room temperature for 1 h. The fluorescence intensity in the plates was measured at 340 nm excitation and 665 & 620 nm emission by an Envision plate reader.

Sequence of D(2) dopamine receptor (Homo sapiens) (P14416 whole entry, looked up): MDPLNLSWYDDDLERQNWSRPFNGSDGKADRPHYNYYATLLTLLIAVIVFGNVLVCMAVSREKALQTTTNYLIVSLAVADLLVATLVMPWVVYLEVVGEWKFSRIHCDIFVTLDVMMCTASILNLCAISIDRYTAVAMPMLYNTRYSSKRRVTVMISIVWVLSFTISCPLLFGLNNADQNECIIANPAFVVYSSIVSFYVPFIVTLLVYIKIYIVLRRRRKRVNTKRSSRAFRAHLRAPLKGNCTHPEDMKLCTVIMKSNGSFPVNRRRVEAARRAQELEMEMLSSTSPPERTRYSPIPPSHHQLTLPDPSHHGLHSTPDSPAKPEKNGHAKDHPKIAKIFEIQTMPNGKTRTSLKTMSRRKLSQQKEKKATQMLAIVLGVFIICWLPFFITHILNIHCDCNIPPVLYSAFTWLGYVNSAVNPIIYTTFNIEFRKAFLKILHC

Structure (SMILES) | Potency
NC(=O)c1ccc(N)cc1 | inactive
COC(=O)c1ccc(C)cc1C1=NC(C)(C(C)C)C(=O)N1 (stereo not given) | inactive
CCCC(C)C(O)CC (stereo not given) | inactive
CCCCC1CCC(O)CC1 (stereo not given) | inactive
CCOC(=O)CN1CCCC1=O | inactive
CCO[Si](C)(OCC)OCC | inactive
CCC(C)(C)C | inactive
Cc1ccc(C(=O)C(=O)O)cc1C | inactive
C=CCOCC(CC)(CO)COCC=C | inactive
Clc1nc2ccccc2s1 | inactive
Oc1cc(O)c2c(c1)O[C@H](c1ccc(O)c(O)c1)[C@H](O)C2 | inactive
COc1ccc(-c2coc3cc(O)cc(O)c3c2=O)cc1 | inactive
CO[Si](CCCNCCNCCN)(OC)OC | inactive
OCC(O)CN1CCN(c2ccccc2)CC1 (stereo not given) | inactive
Cc1ccc(C(C)(C)O)cc1 | inactive
Cl/C(=C\n1cncn1)c1ccc(Cl)cc1Cl | inactive
CCCCCCOC(=O)CC | inactive
CC(=O)CC(N)=O | inactive
Nc1ccc(Cl)c(N)c1 | inactive
COc1ccc(C#N)cc1 | inactive

Structure (SMILES) | Potency
CC12CCC(C1)C(C)(C)C2O (stereo not given) | inactive
CCC/C=C/CO | inactive
O=C(O)CCC(=O)Nc1ccc(S(=O)(=O)Nc2nccs2)cc1 | inactive
C/C(=C1\CCOC(=O)S1)N(C=O)Cc1cnc(C)nc1N | inactive
CC(C)(c1cc(Br)c(O)c(Br)c1)c1cc(Br)c(O)c(Br)c1 | inactive
CCO[Si](OCC)(OCC)c1ccccc1 | inactive
CC/C=C\CC1=C(C)CCC1=O | inactive
C1=CCC2CC=CC2C1 (stereo not given) | inactive
C[Si](C)(C)O[Si](C)(C)O[Si](C)(C)C | inactive
FC(F)(F)/C(=N\OCC1OCCO1)c1ccc(Cl)cc1 | inactive
CN(Cc1cnc2nc(N)nc(N)c2n1)c1ccc(C(=O)N[C@@H](CCC(=O)O)C(=O)O)cc1 | inactive
CCCCOCCOCCOCCO | inactive
CCCCCCCCCCCC(=O)N(C)CC(=O)O | inactive
O=C(O)CONC(=O)c1ccccc1 | inactive
CC(C)(C)NC[C@H](O)COc1nsnc1N1CCOCC1 | inactive
CC(C)=CCCC(C)CC=O (stereo not given) | inactive
CC[C@]1(O)C[C@@H]2CN(CCc3c([nH]c4ccccc34)[C@@](C(=O)OC)(c3cc4c(cc3OC)N(C)[C@H]3[C@@](O)(C(=O)OC)[C@H](OC(C)=O)[C@]5(CC)C=CCN6CC[C@]43[C@@H]65)C2)C1 | inactive
C=CC(=O)CC | inactive
CC(C)(C)c1ccc(S)cc1 | inactive
C=CC(C)(O)CC/C=C(/C)CCC=C(C)C (stereo not given) | inactive
